Experimental data taken from PubChem BioAssay (NCATS).
Results filed as inconclusive are left out. Active and inactive are the calls of the source. Unless noted, calls come from the whole dose curve; as a rule, active = well fitted curve in the direction sought with a large enough effect; inconclusive = small, poorly fitted or top-dose-only effect, or another doubt; inactive = no such curve, though single readings can be large; an effect the other way counts as inactive or inconclusive.

What was measured:
[1] = target: Thioredoxin reductase 1, cytoplasmic (Rattus norvegicus) (UniProt O89049); test: qHTS Assay for Substrates of Mammalian Selenoprotein Thioredoxin Reductase 1 (TrxR1) (AID 488772);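 note: series mostly up to about 57 µM; 0% is about no effect; a drop in NADPH fluorescence below the no-compound background marks a TrxR1 substrate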
Sequence of Thioredoxin reductase 1, cytoplasmic (Rattus norvegicus) (O89049 whole entry, looked up): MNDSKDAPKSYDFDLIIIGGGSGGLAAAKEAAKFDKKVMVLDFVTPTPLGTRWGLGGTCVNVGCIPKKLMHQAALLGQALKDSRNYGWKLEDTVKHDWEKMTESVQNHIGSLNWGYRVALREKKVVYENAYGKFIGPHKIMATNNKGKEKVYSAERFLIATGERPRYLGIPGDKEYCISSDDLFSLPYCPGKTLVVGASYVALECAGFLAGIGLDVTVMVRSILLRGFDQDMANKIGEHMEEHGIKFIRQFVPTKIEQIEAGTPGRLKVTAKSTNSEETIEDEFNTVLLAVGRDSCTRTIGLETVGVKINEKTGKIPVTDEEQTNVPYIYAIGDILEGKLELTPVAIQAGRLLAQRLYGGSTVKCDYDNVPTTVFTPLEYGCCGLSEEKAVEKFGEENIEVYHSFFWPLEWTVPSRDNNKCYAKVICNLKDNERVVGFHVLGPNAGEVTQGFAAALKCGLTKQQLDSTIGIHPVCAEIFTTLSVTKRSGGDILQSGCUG
Method in brief: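 In this dual-purpose format, potential substrates are identified from the first fluorescence read after selenite addition, not from the 8-minute delta. Rat enzyme is preincubated with NADPH and then with compound at ~22 deg C.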

[2] = target: Thioredoxin reductase 1, cytoplasmic (Rattus norvegicus) (UniProt O89049); test: qHTS Assay for Inhibitors of Mammalian Selenoprotein Thioredoxin Reductase 1 (TrxR1) (AID 488773); conditions: Potency: inhibition; note: nearly all actives have a fitted effect of over 40% in size; note: potency is the fitted concentration of half-maximal effect
Method in brief: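 Inhibition is scored from the loss of NADPH fluorescence between first and last reads of an 8-min kinetic run. Selenite (400 uM) was the substrate, added after 15 min compound preincubation at room temperature.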

[3] = target: Flap endonuclease 1 (Homo sapiens) (UniProt P39748); test: qHTS Validation Assay for the Inhibitors of Human Flap endonuclease 1 (FEN1) (AID 488816); note: potency is the fitted concentration of half-maximal effect
Sequence of Flap endonuclease 1 (Homo sapiens) (P39748 whole entry, looked up): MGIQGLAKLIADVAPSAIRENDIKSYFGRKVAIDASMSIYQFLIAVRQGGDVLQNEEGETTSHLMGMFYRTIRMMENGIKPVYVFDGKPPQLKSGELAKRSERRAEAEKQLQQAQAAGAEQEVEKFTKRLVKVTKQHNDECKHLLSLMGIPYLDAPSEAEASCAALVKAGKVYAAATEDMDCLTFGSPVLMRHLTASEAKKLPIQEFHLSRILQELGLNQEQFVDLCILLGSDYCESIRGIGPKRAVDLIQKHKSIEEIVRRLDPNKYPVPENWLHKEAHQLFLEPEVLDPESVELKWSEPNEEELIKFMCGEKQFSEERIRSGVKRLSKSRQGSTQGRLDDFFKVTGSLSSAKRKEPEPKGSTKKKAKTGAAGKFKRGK
Method in brief: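 qHTS format: compounds and 10 nM FEN1 incubated 15 min at room temperature before adding 50 nM substrate. Cleavage followed by reads at 0 and 15 min; normalized data fitted to a four-parameter Hill curve.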

[4] = target: M-phase phosphoprotein 8 (Homo sapiens) (UniProt Q99549); test: qHTS Validation Assay for Inhibitors for MPP8 Chromodomain Interactions with Methylated Histone Tails (AID 488949); note: nearly all actives have a fitted effect of over 55% in size; note: potency is the fitted concentration of half-maximal effect
Sequence of M-phase phosphoprotein 8 (Homo sapiens) (Q99549 whole entry, looked up): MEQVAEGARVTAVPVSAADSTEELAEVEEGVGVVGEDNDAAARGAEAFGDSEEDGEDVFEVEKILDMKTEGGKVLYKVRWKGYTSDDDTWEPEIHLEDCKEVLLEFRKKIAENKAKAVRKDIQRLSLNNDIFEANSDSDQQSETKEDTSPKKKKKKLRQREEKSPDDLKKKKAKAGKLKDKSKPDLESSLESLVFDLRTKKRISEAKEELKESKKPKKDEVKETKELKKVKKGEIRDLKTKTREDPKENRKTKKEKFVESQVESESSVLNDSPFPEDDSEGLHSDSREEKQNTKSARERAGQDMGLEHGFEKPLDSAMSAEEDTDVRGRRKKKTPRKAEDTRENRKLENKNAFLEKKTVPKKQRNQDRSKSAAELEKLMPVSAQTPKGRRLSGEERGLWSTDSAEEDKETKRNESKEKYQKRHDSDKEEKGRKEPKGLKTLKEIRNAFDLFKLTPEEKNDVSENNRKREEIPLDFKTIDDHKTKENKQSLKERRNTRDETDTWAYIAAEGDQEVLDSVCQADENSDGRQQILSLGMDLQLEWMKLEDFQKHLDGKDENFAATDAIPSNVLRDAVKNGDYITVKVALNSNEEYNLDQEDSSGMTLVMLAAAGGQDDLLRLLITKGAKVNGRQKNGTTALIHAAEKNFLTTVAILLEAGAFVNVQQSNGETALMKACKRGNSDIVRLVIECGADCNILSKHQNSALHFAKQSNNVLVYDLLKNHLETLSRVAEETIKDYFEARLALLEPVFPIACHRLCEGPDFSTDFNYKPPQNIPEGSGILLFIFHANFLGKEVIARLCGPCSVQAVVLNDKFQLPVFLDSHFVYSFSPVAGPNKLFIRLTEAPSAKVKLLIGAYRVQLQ
Method in brief: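 50 nM MPP8 + 50 nM b-H3K9me3 peptide, PBS pH 7.4/0.01% Tween-20, 30 min RT; + cpd 30 min RT; + AlphaScreen donor/Ni-chelate acceptor beads 10 ug/mL final, 30 min dark; luminescence read.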

[5] = target: Chromobox protein homolog 1 (Homo sapiens) (UniProt P83916); test: qHTS Validation Assay for Inhibitors of HP1-beta Chromodomain Interactions with Methylated Histone Tails (AID 488953); note: nearly all actives have a fitted effect of over 50% in size; note: potency is the fitted concentration of half-maximal effect
Sequence of Chromobox protein homolog 1 (Homo sapiens) (P83916 whole entry, looked up): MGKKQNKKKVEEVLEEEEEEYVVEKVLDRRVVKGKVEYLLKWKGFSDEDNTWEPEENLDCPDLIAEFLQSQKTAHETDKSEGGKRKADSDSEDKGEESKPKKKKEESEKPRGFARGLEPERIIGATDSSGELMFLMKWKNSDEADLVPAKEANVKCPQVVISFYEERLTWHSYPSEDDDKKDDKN
Method in brief: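 Compounds pinned into a preassembled complex of HP1-beta and trimethyl-K9 histone H3(1-18) biotin peptide (50 nM each; PBS pH 7.4, 0.01% Tween-20). After 30 min, bead-based AlphaScreen detection followed.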

[6] = target: Methanococcus maripaludis chaperonin (MmCpn) (UniProt Q6LX38); test: High-Throughput Screening for Modulators of Cytosolic Chaperonin Activity: MmCpn Primary Screen (AID 488978);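 note: 50 nM MmCpn enzyme hydrolysing 30 µM ATP at 37 °C; 0% is about no effect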
Method in brief: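 Steps: chaperonin 50 nM final; add compound, 5 min RT; start with ATP, 30 uM final; hold 10 min at 37C; add ADP Transcreener HTRF reagent, 5 min; read ex 320, em 590 and 665 nm.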

[7] = target: Transient receptor potential cation channel subfamily V member 1 (Homo sapiens) (UniProt Q8NER1); test: HTS Assay for Compounds that Act as Enhancers of the Vanilloid Receptor 1 (AID 488979); note: 0% is about no effect
Sequence of Transient receptor potential cation channel subfamily V member 1 (Homo sapiens) (Q8NER1 whole entry, looked up): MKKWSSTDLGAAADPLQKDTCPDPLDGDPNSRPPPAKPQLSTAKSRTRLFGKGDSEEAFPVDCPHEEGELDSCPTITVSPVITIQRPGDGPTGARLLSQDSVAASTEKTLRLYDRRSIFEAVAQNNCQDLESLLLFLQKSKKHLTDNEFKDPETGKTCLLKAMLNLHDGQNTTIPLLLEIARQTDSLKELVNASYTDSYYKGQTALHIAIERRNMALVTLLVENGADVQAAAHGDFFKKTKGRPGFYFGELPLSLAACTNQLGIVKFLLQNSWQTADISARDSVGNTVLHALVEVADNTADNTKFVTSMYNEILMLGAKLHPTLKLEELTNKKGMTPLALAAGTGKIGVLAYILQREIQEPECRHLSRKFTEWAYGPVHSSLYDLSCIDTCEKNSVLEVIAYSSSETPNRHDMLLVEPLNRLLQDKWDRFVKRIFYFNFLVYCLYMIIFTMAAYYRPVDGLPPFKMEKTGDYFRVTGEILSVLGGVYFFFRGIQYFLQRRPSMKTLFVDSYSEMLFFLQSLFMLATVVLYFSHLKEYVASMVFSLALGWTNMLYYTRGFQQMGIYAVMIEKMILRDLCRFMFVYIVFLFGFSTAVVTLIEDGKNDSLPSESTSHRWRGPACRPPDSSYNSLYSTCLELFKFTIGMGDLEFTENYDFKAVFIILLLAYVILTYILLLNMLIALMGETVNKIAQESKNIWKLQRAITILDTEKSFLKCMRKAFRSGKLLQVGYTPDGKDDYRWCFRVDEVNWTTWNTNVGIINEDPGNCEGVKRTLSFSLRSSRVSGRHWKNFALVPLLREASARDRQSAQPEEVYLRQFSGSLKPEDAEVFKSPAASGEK
Method in brief: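 Calcium influx kinetics via Fluo-8 (480/520 nm) in TRPV1-expressing cells, 2000/well cultured overnight at 35.5C. Compound-alone read 3 min (agonist phase), followed by EC20 capsaicin challenge for 2 min (enhancer phase).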

[8] = target: Thyrotropin receptor (Homo sapiens) (UniProt P16473); test: qHTS Assay for Antagonists of the Thyroid Stimulating Hormone Receptor (AID 488980); note: series mostly up to about 58 µM; 0% is about no effect
Sequence of Thyrotropin receptor (Homo sapiens) (P16473 whole entry, looked up): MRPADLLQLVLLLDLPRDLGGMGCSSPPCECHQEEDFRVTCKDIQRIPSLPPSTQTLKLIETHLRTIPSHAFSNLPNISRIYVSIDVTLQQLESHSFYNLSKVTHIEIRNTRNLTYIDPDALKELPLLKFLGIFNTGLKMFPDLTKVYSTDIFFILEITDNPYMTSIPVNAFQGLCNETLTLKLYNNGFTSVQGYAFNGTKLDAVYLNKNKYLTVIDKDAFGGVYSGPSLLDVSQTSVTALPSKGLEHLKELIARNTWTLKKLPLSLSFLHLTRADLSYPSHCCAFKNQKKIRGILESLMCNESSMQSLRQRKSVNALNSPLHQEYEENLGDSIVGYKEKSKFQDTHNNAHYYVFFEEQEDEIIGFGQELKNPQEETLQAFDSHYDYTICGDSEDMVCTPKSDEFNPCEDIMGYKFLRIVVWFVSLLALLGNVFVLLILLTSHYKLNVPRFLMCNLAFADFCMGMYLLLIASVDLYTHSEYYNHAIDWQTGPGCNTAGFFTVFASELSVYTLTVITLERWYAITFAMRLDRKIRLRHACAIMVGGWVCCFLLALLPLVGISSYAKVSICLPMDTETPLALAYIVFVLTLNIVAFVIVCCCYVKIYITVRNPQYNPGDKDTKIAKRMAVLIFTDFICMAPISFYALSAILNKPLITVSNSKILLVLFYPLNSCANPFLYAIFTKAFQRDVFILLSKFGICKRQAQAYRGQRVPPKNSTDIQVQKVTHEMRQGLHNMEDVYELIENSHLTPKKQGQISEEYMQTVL
Method in brief: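 Readout is cAMP by HTRF competition between cellular cAMP and cAMP-d2 for a cryptate-labelled antibody. Antagonism was assessed in TSHR-transfected HEK293 cells stimulated with 4 nM TSH (EC80, final) in the presence of RO 20-1724.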

[9] = target: D(1A) dopamine receptor (Homo sapiens) (UniProt P21728); test: HTS Assay for Allosteric Agonists of the Human D1 Dopamine Receptor: Primary Screen for Agonists (AID 488981); note: potency is the fitted concentration of half-maximal effect; for activation: 0% is about no effect
Sequence of D(1A) dopamine receptor (Homo sapiens) (P21728 whole entry, looked up): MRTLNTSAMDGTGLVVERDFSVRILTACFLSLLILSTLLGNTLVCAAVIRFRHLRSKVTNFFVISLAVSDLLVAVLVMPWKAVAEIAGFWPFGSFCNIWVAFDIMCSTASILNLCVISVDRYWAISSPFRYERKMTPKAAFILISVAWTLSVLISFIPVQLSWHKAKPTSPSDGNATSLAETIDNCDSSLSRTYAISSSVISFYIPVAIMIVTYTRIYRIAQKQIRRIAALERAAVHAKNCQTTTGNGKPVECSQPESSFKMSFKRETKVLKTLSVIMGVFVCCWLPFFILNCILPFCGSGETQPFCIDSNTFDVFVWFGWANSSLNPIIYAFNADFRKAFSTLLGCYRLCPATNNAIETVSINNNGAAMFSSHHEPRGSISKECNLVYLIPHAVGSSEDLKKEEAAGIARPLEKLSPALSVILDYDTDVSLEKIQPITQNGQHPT
Method in brief: (§1)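 Calcium flux in an inducible, force-coupled HEK293 Trex D1 line (overnight at 30 C): agonist mode is the 180 s kinetic read after compound; potentiator mode is the following 180 s read after dopamine at EC20.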

[10] = target: D(1A) dopamine receptor (Homo sapiens) (UniProt P21728); test: HTS Assay for Allosteric Agonists of the Human D1 Dopamine Receptor: Primary Screen for Potentiators (AID 488982); note: 0% is about no effect
Method in brief: as §1

[11] = Validation screen for small molecules that induce genotoxicity in human embryonic kidney (HEK293T) cells expressing luciferase-tagged ELG1 (AID 493106); note: 0% is about no effect
Method in brief: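 In this validation screen, increased ELG1-luciferase signal flags compounds causing genetic stress. HEK293T reporter cells are treated 16 hr (37 °C, 5% CO2), developed with ONE-Glo for 30 min at room temperature, and imaged on a CCD-based reader.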

[12] = target: ATPase family AAA domain-containing protein 5 (Homo sapiens) (UniProt Q96QE3); test: Validation screen for small molecules that inhibit ELG1-dependent DNA repair in human embryonic kidney (HEK293T) cells expressing luciferase-tagged ELG1 (AID 493107);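 note: cells co-treated with the DNA-damaging agent 5-fluorouridine alongside compound; series mostly up to about 46 µM; % is set by controls: 0 for no effect and ±100 for the full control effect; inhibitors lower the ELG1-luciferase luminescence signal; nearly all actives have a fitted effect of over 70% in size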
Method in brief: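 Compounds reducing 5-fluorouridine-driven ELG1-luciferase signal in HEK293T cells were scored; exposure lasted 16 hr at 37 °C with luminescence detected via ONE-Glo.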

[13] = target: Thyrotropin-releasing hormone receptor (Homo sapiens) (UniProt P34981); test: qHTS for Small Molecule Agonists and Allosteric Enhancers of Human TRH Receptor: Validation Screen for Agonists (AID 493127;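 active = calcium activation more than 3 SD above the typical response in the agonist read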;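 note: intracellular calcium rise by fluo-8 fluorescence before TRH EC20 addition; 0% is about no effect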); conditions: TRH receptor agonist cell assay; at 2 µM; stronger effect = higher value
Sequence of Thyrotropin-releasing hormone receptor (Homo sapiens) (P34981 whole entry, looked up): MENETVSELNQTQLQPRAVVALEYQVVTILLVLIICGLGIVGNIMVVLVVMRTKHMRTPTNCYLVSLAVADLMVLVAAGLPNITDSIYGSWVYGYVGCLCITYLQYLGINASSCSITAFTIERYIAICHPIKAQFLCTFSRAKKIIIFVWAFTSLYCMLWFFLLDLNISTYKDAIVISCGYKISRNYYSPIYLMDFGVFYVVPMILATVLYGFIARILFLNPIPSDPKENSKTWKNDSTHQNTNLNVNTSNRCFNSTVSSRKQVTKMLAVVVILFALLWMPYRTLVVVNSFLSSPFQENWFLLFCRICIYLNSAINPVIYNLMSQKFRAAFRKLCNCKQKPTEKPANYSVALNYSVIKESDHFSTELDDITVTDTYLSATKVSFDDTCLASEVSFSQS
Method in brief: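 Kinetic fluorescence assay of agonist-induced calcium release: overnight-plated TRHR cells, room-temperature fluo-8 loading, baseline then compound addition with per-second reads.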

[14] = qHTS for Inhibitors of Cell Surface uPA Generation: Validation Assay (AID 493164);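 note: RAW 264.7 macrophage cells exposed to compound for 18 h; 0% is about no effect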
Method in brief: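 Compounds are titrated over seven points (2.45 nM–38.3 uM final) onto pre-plated RAW 264.7 cells and incubated for 18 h. Retained intracellular ATP, measured with ATP-Lite, indicates blocked lethal factor entry.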

[15] = target: Galactokinase (Homo sapiens) (UniProt P51570); test: qHTS Validation Assay for Inhibitors of Human Galactokinase (GALK) (AID 493189); note: 0% is about no effect
Sequence of Galactokinase (Homo sapiens) (P51570 whole entry, looked up): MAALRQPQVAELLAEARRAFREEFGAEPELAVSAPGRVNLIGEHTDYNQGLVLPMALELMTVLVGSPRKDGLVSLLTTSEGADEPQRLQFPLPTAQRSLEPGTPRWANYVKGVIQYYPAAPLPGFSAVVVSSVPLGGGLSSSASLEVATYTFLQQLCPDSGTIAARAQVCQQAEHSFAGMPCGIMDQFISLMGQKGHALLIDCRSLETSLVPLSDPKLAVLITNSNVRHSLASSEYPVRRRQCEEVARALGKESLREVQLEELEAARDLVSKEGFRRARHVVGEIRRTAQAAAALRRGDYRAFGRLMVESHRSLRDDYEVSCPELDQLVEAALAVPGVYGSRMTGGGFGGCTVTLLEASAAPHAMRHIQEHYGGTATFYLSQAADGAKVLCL
Method in brief: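 5 nM GALK / 100 uM galactose / 35 uM ATP, 20 mM HEPES pH8.0, 5 mM MgCl2, 60 mM NaCl, 1 mM DTT, 0.01% BSA (final). RT 1 h; Kinase-Glo Plus luminescence.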

[16] = target: D(1A) dopamine receptor (Homo sapiens) (UniProt P21728); test: HTS Assay for Allosteric Agonists of the Human D1 Dopamine Receptor: Primary Screen for Antagonists (AID 488983);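 note: calcium flux response to an EC80 dopamine challenge measured with no-wash dye; % is set by controls: 0 for no effect and ±100 for the full control effect; nearly all actives have a fitted effect of over 65% in size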
Method in brief: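 In this primary screen, compounds are applied to calcium-dye-loaded HEK293 T-REx cells with force-coupled D1 expression induced overnight at 30 C. An EC80 of dopamine follows the 180 s compound phase, and calcium is monitored for a further 180 s.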

[17] = Nrf2 qHTS screen for inhibitors: Validation (AID 493153; active = well fitted inhibition curve with a large enough effect in the main read-out, with a control signal flat, not every such curve was filed as active); conditions: viability change: measured here: cytotoxicity max response
Method in brief: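 In this counterscreened reporter format, each well gives two signals: CellTiter-Fluor fluorescence for cytotoxicity and ARE-luciferase luminescence for Nrf2 function. A549 ARE_Fluc cells in 5% FBS OPTI-MEM were exposed to compound titrations for 18-24 h.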

[18] = target: ATP-dependent 6-phosphofructokinase (Trypanosoma brucei brucei) (UniProt O15648); test: qHTS Assay to Find Inhibitors of T. brucei phosphofructokinase: hit validation (AID 492961);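 note: luminescence reports ADP formed as PFK phosphorylates fructose-6-phosphate with ATP; series mostly up to about 51 µM; % is set by controls: 0 for no effect and ±100 for the full control effect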
Method in brief: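 ADP-Glo luminescence read-out of ADP formed by 1.25 nM PFK from 0.1 mM ATP and 0.5 mM F6P (TEA pH 8.0, 45 min, RT). Compounds titrated; activity normalized to no-enzyme and full-enzyme controls.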

CCCCc1ccc(C(=O)O)nc1
inactive: outcome [1] | Potency [2] | Potency [3] | Potency [4] | Potency [5] | outcome [6] | outcome [7] | outcome [8] | Potency [9] | outcome [10] | outcome [11] | Potency [12] | activation [13] 1.25% | outcome [14] | outcome [15]

COc1cc(C(O)CN)ccc1O (configuration not stated)
-5.73%: viability change [17]
inactive: outcome [1] | Potency [2] | Potency [3] | Potency [4] | Potency [5] | outcome [6] | outcome [7] | outcome [8] | Potency [9] | outcome [10] | Potency [16] | outcome [11] | Potency [12] | activation [13] 0.375% | outcome [17] | outcome [14] | outcome [15]

CC1=NN=C(c2ccc(N)cc2)c2cc3c(cc2C1)OCO3
-4.5%: viability change [17]
inactive: outcome [1] | Potency [2] | Potency [3] | Potency [4] | Potency [5] | outcome [6] | outcome [7] | outcome [8] | Potency [9] | outcome [10] | outcome [11] | Potency [12] | activation [13] 0.438% | outcome [17] | outcome [14] | outcome [15]

C[C@@H](N)Cc1cnc[nH]1
inactive: outcome [1] | Potency [2] | Potency [3] | Potency [4] | Potency [5] | outcome [6] | outcome [7] | outcome [8] | Potency [9] | outcome [10] | outcome [11] | Potency [12] | activation [13] 1.12% | outcome [14] | outcome [15]

C[C@@H]1O[C@H](C[N+](C)(C)C)C[C@H]1O
-6.13%: viability change [17]
inactive: outcome [1] | Potency [2] | Potency [3] | Potency [4] | Potency [5] | outcome [6] | outcome [7] | outcome [8] | Potency [9] | outcome [10] | Potency [12] | activation [13] 20.8% | outcome [17] | outcome [14] | outcome [15]

NC(=NCCC[C@H](N)C(=O)O)N[N+](=O)[O-]
3.87%: viability change [17]
inactive: outcome [1] | Potency [2] | Potency [3] | Potency [4] | Potency [5] | outcome [6] | outcome [7] | outcome [8] | Potency [9] | outcome [10] | outcome [11] | Potency [12] | activation [13] 0.625% | outcome [17] | outcome [14] | outcome [15]

c1ccc(CCCN2CCN(CCOC(c3ccccc3)c3ccccc3)CC2)cc1
active: Potency [4] 39800 nM | Potency [5] 8.4 nM
-4.56%: viability change [17]
inactive: outcome [1] | Potency [2] | Potency [3] | outcome [6] | outcome [7] | outcome [8] | Potency [9] | outcome [10] | outcome [11] | activation [13] 0.0625% | outcome [17] | outcome [14] | outcome [15]

COC(C)(C)CCCC(C)C/C=C/C(C)=C/C(=O)OC(C)C (configuration not stated)
inactive: Potency [18]

CCCCCCCCCCCCCCCC[N+](C)(C)C
inactive: Potency [18]

CC(=O)OCC1=C(C(=O)O)N2C(=O)[C@@H](N)[C@@H]2SC1
inactive: Potency [18]

CC(C)Oc1cccnc1N(C)C1CCN(Cc2ccccc2)CC1
inactive: outcome [1] | Potency [2] | Potency [3] | Potency [4] | outcome [6] | outcome [7] | outcome [8] | Potency [9] | outcome [10] | outcome [11] | Potency [12] | activation [13] 0% | outcome [17] | outcome [14] | outcome [15]
1.23%: viability change [17]

NC(=O)CN1CC(O)CC1=O (configuration not stated)
inactive: outcome [1] | Potency [2] | Potency [4] | Potency [5] | outcome [6] | outcome [7] | outcome [8] | Potency [9] | outcome [10] | Potency [18] | outcome [11] | Potency [12] | activation [13] 1.25% | outcome [17] | outcome [14] | outcome [15]
1.59%: viability change [17]

CNCCc1ccc(O)c(O)c1
active: Potency [2] 13400 nM | Potency [3] 2990 nM | Potency [9] 282 nM
0.688%: viability change [17]
inactive: outcome [1] | Potency [4] | outcome [6] | outcome [7] | outcome [8] | outcome [10] | outcome [11] | Potency [12] | activation [13] -0.25% | outcome [17] | outcome [14] | outcome [15]

CCCN1CCC[C@H](c2cccc(O)c2)C1
1.24%: viability change [17]
inactive: outcome [1] | Potency [2] | Potency [4] | Potency [5] | outcome [7] | outcome [8] | Potency [9] | outcome [10] | Potency [16] | Potency [18] | outcome [11] | Potency [12] | activation [13] 2.19% | outcome [17] | outcome [14] | outcome [15]

O=C(O)COc1ccccc1
inactive: Potency [18]

C1CCC(NC2CCCCC2)CC1
inactive: Potency [18]

CN(C)[C@@H]1C(=O)C(C(N)=O)=C(O)[C@@]2(O)C(=O)C3=C(O)c4c(O)cccc4[C@@](C)(O)[C@H]3[C@H](O)[C@@H]12
inactive: Potency [18]

C[C@]12CCC(=O)C(O)=C1CC[C@@H]1[C@H]3CCC(=O)[C@@]3(C)CC[C@@H]12
inactive: Potency [18]
